# A selection: hits, their analogues and other compounds. The true share with any hit is near 1.6%.
# KCNQ2 inh: blocks the rat KCNQ2 potassium channel; O88943; CHO-K1 KCNQ2, FluxOR thallium flux, 20 min; stronger effect = lower value; B-score at 10 µM; 310,000 compounds, 1.1% hits; AID 2156;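 active means fluorescence ratio B-score at most minus 3 library SDs, with starting brightness B-score within 2 library SDs, cut at about -5.5 in these data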
# KCNQ2 pot: potentiators of rat KCNQ2 potassium channel; O88943; CHO-K1 KCNQ2, FluxOR thallium flux fluorescence; stronger effect = higher value; B-score at 10 µM; 310,000 compounds, 0.54% hits; AID 2239;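 active means fluorescence ratio B-score at least 3 SD of library B-scores, with initial fluorescence B-score within 3 of them, cut at about 5.3 in these data; same plate scores as AID 2156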;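 further: B-score of peak minus minimum over baseline fluorescence ratio after K+ and Tl+ stimulus; positive B-score means potentiation of KCNQ2 with more thallium influx and brighter signal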
# KCNQ2 inh conf: rat KCNQ2 channel inhibition, confirmatory screen. shares compounds with KCNQ2 inh. KCNQ2-expressing cells, thallium flux; stronger effect = lower value. activity change, negative = inhibition, % at 10 µM. 1,000 compounds, 57% hits;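 further: 0% = vehicle wells and values are ratio percent relative to vehicle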
# KCNQ1 spec: human KCNQ1 activity in KCNQ2 inhibitor specificity screen; shares compounds with KCNQ2 inh; KCNQ1-expressing cells, FluxOR thallium flux fluorescence; stronger effect = lower value; activity change, negative = inhibition, % at 10 µM; 1,000 compounds, 15% hits; AID 493026;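 active means activity change at least 3 SD of negative controls below their mean in both duplicate wells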;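 further: CHO cells stably transfected with KCNQ1 and depolarized by potassium stimulus; peak minus minimum fluorescence over baseline after thallium addition; 0% = vehicle negative control and -100% = blank without thallium stimulus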
# CHO Tl ctr: KCNQ2 inhibitor counter-screen hit in parental CHO cells | activity change, % at 10 µM | 1,000 compounds, 14% hits | AID 493029 | thallium flux counter-screen; stronger effect = lower value | shares compounds with KCNQ2 inh;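 further: 0% = vehicle negative controls with stimulus buffer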
# KCNQ2 inh confirm: rat KCNQ2 inhibition confirmed by electrophysiology | shares compounds with KCNQ2 inh | KCNQ2-expressing cells, automated patch clamp current | calls only at 10 µM | 550 compounds, 49% hits | AID 588531
# An asterisk follows results filed as active; i = inactive; x = no result given; + = active, no number. Unless noted, how the calls were made is not given here.
SMILES,KCNQ2 inh,KCNQ2 pot,KCNQ2 inh conf,KCNQ1 spec,CHO Tl ctr,others
CN(C)CCCNC(=O)c1ccc(-c2nc(-c3ccc(Cl)cc3)cs2)cc1,-12*,-12,-22%*,i,i,KCNQ2 inh confirm=i
CCN(CC)C(=S)Oc1ccc(Cl)cc1Cl,i,0.12,x,x,x,
O=C(COc1ccc(-c2nnc(N3CCCCC3)c3ccccc23)cc1)N1CCCCC1,i,x,x,x,x,
CC(C)(C)c1cc(C(=O)Nc2cccnc2)cc(C(=O)Nc2cccnc2)c1,i,0.33,x,x,x,
C=CCC1(CC=C)CCCN1C(=O)c1cc(COc2cccc(C(F)(F)F)c2)on1,-9.5*,-9.5,-34%*,-30%*,-28%*,KCNQ2 inh confirm=+
CCN1CCN(c2cc(N3CCc4ccccc4C3)c(F)cc2[N+](=O)[O-])CC1,-6.9*,-6.9,-29%*,i,i,
C=CCn1c(=O)c(C(=O)Nc2ccccc2C(=O)OCC)c(O)c2ccccc21,i,x,x,x,x,
O=C(NCCc1ccccc1)c1oc2ccccc2c1COc1ccccc1,-9*,-9,-24%*,i,i,KCNQ2 inh confirm=i
COc1ccc2nc(SCC(=O)Nc3ccc(S(=O)(=O)N4CCCC4)cc3)c(C#N)cc2c1,i,0.76,x,x,x,
CCC(OC(=O)c1cccs1)C(=O)NCc1ccc(C)cc1 (configuration not stated),i,x,x,x,x,
CCCOc1ccc(NC(=O)C2CC(=O)N(C)C(=Nc3cccc(OC)c3)S2)cc1 (configuration not stated),i,0.1,x,x,x,
Cc1cc(C)c2c(N)c(C(=O)NN3CC(=O)N(c4cccc(Cl)c4)CC3=O)sc2n1,i,x,x,x,x,
CCCCC(=O)NS(=O)(=O)c1ccc(N=NN(CC)CC)cc1,i,0.09,x,x,x,
COCCNC(=O)/C(C#N)=c1\s/c(=C\c2ccccc2OC(F)F)c(=O)n1Cc1ccccc1,i,x,x,x,x,
O=C(COC(=O)c1ccccc1C(=O)c1ccc(Cl)cc1)NC(c1ccccc1)c1ccccc1,-8.7*,-8.7,i,i,i,
O=C(COc1ccccc1)NNC(=O)COc1ccc([N+](=O)[O-])cc1,i,1.2,x,x,x,
N#C/C(=C\c1ccc(F)c(Br)c1)C(=O)NC1CC1,i,x,x,x,x,
O=C(CCOc1ccccc1F)N1CCN(c2ccccc2O)CC1,i,x,x,x,x,
O=C(c1ccccc1)c1ccc2nc(-c3ccco3)c(-c3ccco3)nc2c1,-7.7*,-7.7,i,i,i,
CC1CCN(C(=O)C(Cc2ccccc2)n2cccc2)CC1 (configuration not stated),i,x,x,x,x,
COc1ccc(CN2CCN(Cc3ccccc3F)CC2)cc1OC,i,0.18,x,x,x,
Cc1scc(-c2n[nH]c(=S)n2C(C)c2ccccc2)c1C (configuration not stated),i,x,x,x,x,
CCn1c(=O)c(C(=O)NCc2cccnc2)c(O)c2ccccc21,i,1.1,x,x,x,
Cc1c(CCOC(=O)CC23CC4CC(CC(C)(C4)C2)C3)sc[n+]1CC(=O)c1ccccc1,-7.8*,-7.8,i,i,i,
CC(C)(C)c1ccc(CN(Cc2ccco2)Cc2nnnn2C2CCCC2)cc1,-12*,-12,-24%*,i,i,KCNQ2 inh confirm=i
SMILES,KCNQ2 inh,KCNQ2 pot,KCNQ2 inh conf,KCNQ1 spec,CHO Tl ctr,others
CCOC(=O)c1cnc2c(OC)cccc2c1N1CCN(c2ccccc2OC)CC1,-12*,-12,-30%*,i,i,KCNQ2 inh confirm=i
CCN(CC(=O)NCc1cccs1)C(=O)c1cccc(S(=O)(=O)NC)c1,i,x,x,x,x,
CCCN(C(=O)c1cn(-c2ccccc2)nc1-c1ccc(OC)cc1)C1CCS(=O)(=O)C1 (configuration not stated),i,x,x,x,x,
O=C(CCC(=O)c1ccccc1)NC1CCCN(Cc2ccccc2F)C1 (configuration not stated),i,x,x,x,x,
CN(C)S(=O)(=O)c1ccc(N2CCCC2)c(C(=O)NNC(=O)COc2ccc(Cl)cc2)c1,-7*,-7,i,i,i,
CC(C)N(C(=O)c1nn(C)c2c1CSc1ccccc1-2)C1CCCCC1,-8.7*,-8.7,-26%*,i,i,KCNQ2 inh confirm=i
Cc1cc(C)n(-c2nc3ccccc3c(=O)n2OCc2ccc(Cl)cc2)n1,-7.6*,-7.6,i,i,i,
Cc1ccc(-c2cc(C(=O)N3CCCCC3)c3ccccc3n2)cc1C,-9.3*,-9.3,-36%*,i,i,KCNQ2 inh confirm=+
Cc1ccccc1OCC(O)CN1CCN(CCN2C(=O)c3cccc4cccc(c34)C2=O)CC1 (configuration not stated),i,x,x,x,x,
CC(C)[C@H](NC(=O)N1CCn2c1nc1ccccc12)C(=O)NCc1ccccc1Cl,-8.1*,-8.1,-34%*,-32%*,-24%*,KCNQ2 inh confirm=+
CC1=CC(C)(C)n2c(O)c(N=NC(N)=S)c3c(C)ccc1c32,i,0.15,x,x,x,
CCCOCc1ccc(O)c2ncccc12,i,3.8,x,x,x,
O=C(CCS(=O)(=O)c1ccccc1)N1CCN(c2ccc(F)cc2)CC1,i,x,x,x,x,

# Compound activity: PubChem BioAssay, Johns Hopkins Ion Channel Center
